Shown are actives, neighbours in structure and some others; about 0.7% of the full set was active somewhere.
HePTP inhibitor – inhibitors of human HePTP phosphatase, primary screen, biochemical, absorbance, leukemia target | Tyrosine-protein phosphatase non-receptor type 7 (Homo sapiens), P35236 | recombinant HePTP phosphatase activity, OD absorbance | AID 521, 2006 | inhibition, % at 20 µM | hit rate 0.64% among 110,000; in the data active = inhibition above about 50%;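 note: plate controls were vehicle for no effect and reference inhibitor for full effect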
MKP-1 inh – MKP-1 phosphatase inhibitors, primary screen, biochemical, in vitro; inhibition, %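 (compounds tested at a single concentration somewhere between 10 and 100 µM)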; recombinant MKP-1, OMFP hydrolysis fluorescence; Dual specificity protein phosphatase 1 (Homo sapiens), P28562; AID 374, 2006; hit rate 0.15% among 65,000;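 active = inhibition above about 50%, limit read from the data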;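 note: 0% = DMSO max control wells and 100% = wells with enzyme stopped by NaOH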
Cdc25B inh – inhibitors of Cdc25B phosphatase catalytic domain, primary screen, biochemical, OMFP fluorescence; recombinant Cdc25B, OMFP fluorescence Ex485/Em525; hit rate 0.1% among 65,000; AID 368, 2006; inhibition, %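 (compounds tested at 10 µM final in the well)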; M-phase inducer phosphatase 2 (Homo sapiens), P30305; in the data active = inhibition above about 50%
Target sequence (P30305 whole entry, looked up, the tested form may be a part): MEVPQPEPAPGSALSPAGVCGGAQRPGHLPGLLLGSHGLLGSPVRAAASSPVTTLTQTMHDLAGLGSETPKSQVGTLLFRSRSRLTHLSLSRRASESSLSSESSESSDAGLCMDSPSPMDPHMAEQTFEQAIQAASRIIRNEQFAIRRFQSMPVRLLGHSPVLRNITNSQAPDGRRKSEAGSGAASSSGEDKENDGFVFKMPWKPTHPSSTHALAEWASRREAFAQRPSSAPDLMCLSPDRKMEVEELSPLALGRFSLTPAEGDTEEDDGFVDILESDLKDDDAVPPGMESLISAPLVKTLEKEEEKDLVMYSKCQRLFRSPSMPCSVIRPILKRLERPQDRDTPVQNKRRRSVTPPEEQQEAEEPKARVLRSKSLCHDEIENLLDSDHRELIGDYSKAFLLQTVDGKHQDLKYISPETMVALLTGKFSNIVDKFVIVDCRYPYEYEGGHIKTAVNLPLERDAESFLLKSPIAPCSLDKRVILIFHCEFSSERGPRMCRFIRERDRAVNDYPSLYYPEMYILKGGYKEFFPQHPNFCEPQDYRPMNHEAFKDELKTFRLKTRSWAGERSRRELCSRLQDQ
* = called active by the depositor; ? = inconclusive; / = no result given.

SMILES	HePTP inhibitor	MKP-1 inh	Cdc25B inh
CCOC(=O)c1c(NC(=O)/C=C/c2cccs2)sc(C)c1C	-2.4	/	/
Cc1cc(Br)cc(/C=N/NC(=O)c2ccc3c(c2)OCO3)c1O	-3.3	/	/
O=C(CN(c1ccccc1)S(=O)(=O)c1ccccc1[N+](=O)[O-])Nc1ccccc1	11.3	/	/
CCCC(=Nc1ccc(OC)cc1)C1=C(O)CC(C)(C)CC1=O	-11.8	/	/
CCOc1ccc(C2/C(=C(\O)c3ccc([N+](=O)[O-])cc3)C(=O)C(=O)N2CCCCCC(=O)O)cc1 (configuration not stated)	4.2	/	/
CCCNC(=O)COc1ccc(C)cc1Br	0.9	/	/
CC(C)NC(=O)c1cccc([N+](=O)[O-])c1	4.9	/	/
O=C(N/N=C\c1cc(I)ccc1O)c1ccc(Br)cc1	102.7*	/	/
COc1cccc(C(c2c(C)[nH]n(-c3ccccc3)c2=O)c2c(C)[nH]n(-c3ccccc3)c2=O)c1O	-14.5	/	/
O=C(N/N=C\c1cc(Cl)cc([N+](=O)[O-])c1O)c1ccc(Br)cc1	64.7*	/	/
CC1CCN(C(=O)c2ccccc2NC(=O)c2ccco2)CC1	103.2*	/	/
CC(NC(=O)CN1CCCCC1)C1COc2ccccc2O1 (configuration not stated)	-13.0	/	/
O=C(Nc1ccc(-c2nc3ccccc3[nH]2)cc1)c1cccc(Br)c1	102.5*	/	/
N#CC1=C(N)Oc2n[nH]c(-c3ccccc3)c2C1CCc1ccccc1 (configuration not stated)	3.5	/	/
Cc1cc(Cl)cc(C)c1OCCCCNCCO	105.1*	/	/
O=C(/C=C/c1ccco1)Nc1ccc(O)c(-c2nc3ccccc3o2)c1	3.0	/	/
CCN(CC)C(=O)c1sc(NC(=O)c2cc(Cl)ccc2Cl)c(C#N)c1C	103.6*	/	/
COc1ccc(C(=O)N/N=C/c2cc(OC)c(O)c([N+](=O)[O-])c2)cc1OC	-7.3	/	/
CCOC(=O)CSc1nc2c(c(=O)n(C)c(=O)n2C)n1C	2.9	/	/
Cc1csc(-c2cc3ccc(O)c(CN4CC5(C)CC4CC(C)(C)C5)c3oc2=O)n1 (configuration not stated)	75.9*	/	/
Cc1ccc(C(C)C)c(OCC(=O)Nc2ccc(NC(=O)c3ccco3)cc2)c1	-1.7	/	/
CCCC(=O)Nc1cccc(C(=O)Nc2ccc(C(=O)O)cc2)c1	4.9	/	/
Cc1c(C(=O)Nc2ccccc2C(F)(F)F)cccc1[N+](=O)[O-]	-10.0	/	/
O=C(Nc1ccc(Cl)c(Cl)c1)Nc1nnc(COc2ccccc2Cl)s1	-3.4	/	/
Cc1onc(-c2ccccc2Cl)c1C(=O)N1CCN(c2ccccc2F)CC1	103.6*	/	/
SMILES	HePTP inhibitor	MKP-1 inh	Cdc25B inh
Cc1ccc(C(C)C)c(OCC(=O)Nc2ccc(OC(F)(F)F)cc2)c1	83.0*	/	/
COC(=O)CN(c1ccc(Br)cc1)S(=O)(=O)c1ccccc1	11.4	/	/
COC(=O)C(=C/C(C)=C/N1CCOCC1)C(=O)OC	8.4	/	/
O=C(Nc1ccccc1Br)c1ccc(CN2CCc3ccccc3C2)cc1	5.9	/	/
CC(C)OC(=O)c1c(-c2ccccc2)csc1NC(=O)C1C2CCC(C2)C1C(=O)O (configuration not stated)	14.3	/	/
Cc1sc(NC(=O)c2ccccc2C(=O)O)c(C#N)c1C	2.3	/	/
CC(C)(C)c1csc(N/N=C/c2ccc(C#N)cc2)n1	4.3	/	/
NS(=O)(=O)c1ccc(NC(=O)c2c(Cl)cccc2Cl)cc1	104.2*	/	/
CCCn1c(SCC(=O)N2CCN(S(=O)(=O)c3ccc(Cl)cc3)CC2)n[nH]c1=O	7.0	6.8	-5.6
Cc1ccc(/C=c2\sc3nc(-c4ccco4)nn3c2=O)o1	-3.9	8.7	20.2
Cc1ccc(NC(=O)CSC(N)=O)c(C)c1	4.5	/	/
COc1cc(/C=C2\C(=O)NC(=S)N(c3ccccc3)C2=O)cc([N+](=O)[O-])c1O	58.8*	/	/
O=C1NC(=S)N(c2ccc(Cl)cc2)C(=O)/C1=C\c1ccc(-c2cccc(C(=O)O)c2)o1	77.6*	/	/
Cc1cc(Br)ccc1N1C(=O)/C(=C/C=C/c2ccccc2)C(=O)NC1=S	-3.1	/	/
CCOC(=O)c1ccc(-c2ccc(/C=C3/C(=O)NC(=O)N(c4ccccc4)C3=O)o2)cc1	-3.9	/	/
Cn1c(=O)cc(SCC(=O)N2CCN(Cc3ccc4c(c3)OCO4)CC2)c2ccccc21	6.7	40.3	-8.5
Cc1ccc([N+](=O)[O-])cc1-c1ccc(/C=C2/C(=O)NN(c3ccc(Cl)cc3)C2=O)o1	94.1*	/	/
O=C(O)/C=C/c1cccc(N2C(=O)C=CC2=O)c1	88.7*	/	/
Nc1c(N2CCOCC2)cc(Cl)c2nonc12	4.9	-14.5	-4.8
CCn1c2ccccc2c2cc(C=Nc3cccc4c(=O)[nH][nH]c(=O)c34)ccc21	6.1	/	/
N#C/C(=C\c1ccc(-c2ccccc2[N+](=O)[O-])o1)C(=O)Nc1cccc(Br)c1	7.5	/	/
COc1ccc(-n2nc3cc(C)c(NC(=O)c4ccco4)cc3n2)cc1	5.7	/	/
CC(=O)Nc1ccc(NC(=S)NC(NC(=O)c2cccc([N+](=O)[O-])c2)C(Cl)(Cl)Cl)cc1 (configuration not stated)	10.0	/	/
COc1ccccc1N1C(=O)NC(=O)C(=Cc2cc(OC)c(O)c([N+](=O)[O-])c2)C1=O	-2.5	/	/
Cc1nn(C(C)C(=O)O)c(=O)c2c1sc1ccccc12 (configuration not stated)	4.8	29.1	3.9
SMILES	HePTP inhibitor	MKP-1 inh	Cdc25B inh
O=C(Nc1cccc(-c2cn3ccccc3n2)c1)c1cccc(Br)c1	17.9	/	/
N#C/C(=C/c1ccc(O)c([N+](=O)[O-])c1)C(=O)Nc1cccc(Br)c1	102.2*	/	/
Cc1csc(NC(=O)c2sc3nc(-c4cccs4)ccc3c2N)n1	0.5	29.0	1.6
COc1ccc(N2C(=O)c3ccc(C(=O)Nc4cc(Cl)ccc4C(=O)O)cc3C2=O)cc1	102.1*	/	/
Oc1[nH]c2ccccc2c1C1=NCCCC1	11.0	-2.2	2.3
COC(=O)c1ccc(CSc2nc3sc4c(c3c(=O)[nH]2)CCCC4)cc1	12.7	/	/
CCN1CCc2c(sc(N)c2C#N)C1	7.2	-4.6	1.4
O=C(Cc1ccc(F)cc1F)Nc1cccc2ccccc12	2.8	/	/
Cc1ccc(C(=O)NC(NC(=S)Nc2cccc3ccccc23)C(Cl)(Cl)Cl)cc1 (configuration not stated)	0.5	/	/
COc1c(Br)cc(Cl)cc1/C=C1\C(=O)NC(=S)N(c2ccc(C)cc2)C1=O	102.9*	/	/
CC1=C(C(=O)OCc2ccc3c(c2)OCO3)C(c2ccc(N(C)C)cc2)NC(=O)N1 (configuration not stated)	-16.5	/	/
CC(C)COc1ccc(C(=O)N2c3ccccc3CC2C)cc1 (configuration not stated)	-7.3	/	/
Cc1ccc(N2C(=O)/C(=C\c3ccc(-c4ccc(Cl)c(C(=O)O)c4)o3)C(=O)NC2=S)cc1	66.0*	/	/
CCn1c(N)c(C(=O)NCC2CCCO2)sc1=S (configuration not stated)	15.1	-9.4	2.3
O=C(CSc1cccc2cccnc12)N1CCOCC1	8.6	/	/
CCn1c(=O)cc(SCC(=O)N2CCN(Cc3ccc4c(c3)OCO4)CC2)c2ccccc21	8.7	56.4*	-14.0
COc1ccc(C(=O)c2no[n+]([O-])c2C(=O)c2ccc(OC)cc2)cc1	/	?	1.5
CCOC(=O)c1ccc(NC(=O)CN(c2ccccc2OCC)S(=O)(=O)c2ccccc2)cc1	103.9*	/	/
O=C(Nc1ccc(-c2cn3ccccc3n2)cc1)c1cccc(Br)c1	102.3*	/	/
